Bioassay records (PubChem)
Most compounds without a hit are left out; they make up all but 11% or so of the library.
NPR1 antag: human Npr1 receptor antagonism | P16066 | HEK293 hNpr1 GloSensor cGMP, ANP-stimulated luminescence | Potency, µM (titrated, usually from 46.3 µM), without a hit: at the top dose activity change, negative = inhibition, actives largely listed as inhibitors | 76,000 compounds, 1.6% hits; calls by dose curve; note: nearly all actives have a fitted effect of over 60% in size
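HEK293 cells stably expressing human Npr1 and cGMP GloSensor pGS-40F, loaded 2 h with 2% GloSensor reagent, given compound 30 min at room temperature. Luminescence read before and 20 min after 0.1 nM hNppA.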
NIH3T3 tox: cytotoxic compounds in NIH 3T3 cells | NIH 3T3 viability, CellTiter-Glo ATP luminescence, 48-72 h | 94,000 compounds, 4.3% hits | Potency, µM (doses to about 96.7 µM), for inactives: top-dose activity change, negative = cytotoxicity, usual class: inhibitors; note: nearly all actives have a fitted effect of over 55% in size
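First NIH 3T3 cells are plated at 400 cells/well; next compound is pinned in; then plates incubate 48 or 72 hr at 37 °C; finally CellTiter-Glo is added and luminescence read after 10 min.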
HEK cytotox: cytotoxic compounds in HEK 293 cells; 94,000 compounds, 6.6% hits; HEK 293 viability, ATP luminescence (CellTiter-Glo), 48-72 h; Potency, µM (titrated, usually from 115 µM), for the others: top-dose activity change, negative = cytotoxicity, most hits filed as inhibitors; note: nearly all actives have a fitted effect of over 60% in size
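CellTiter-Glo luminescence (cellular ATP) was read after 48 or 72 hr of compound exposure at 37 degree Celsius. Cells were HEK 293 plated at 250 cells/well.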
Luciferase inh: blocks purified firefly luciferase enzyme activity; Potency, µM (titrated, usually from 115 µM), most hits filed as inhibitors; AID 1347043; P08659; 76,000 compounds, 2.5% hits; purified P. pyralis luciferase, luminescence, biochemical; note: nearly all actives have a fitted effect of over 65% in size
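FLuc 10nM, D-luciferin 10uM, ATP 10uM, Mg acetate 10mM, Tris acetate pH 7.5, Tween/BSA; cpd qHTS; enzyme added last; CCD luminescence.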
Active calls of the source: *; i = inactive; ? = inconclusive; / = not tested or not shown; ! = not confirmed by another sample; [ ] = remark or other dose. Unless noted, calls come from the whole dose curve; as a rule, active = well fitted curve in the direction sought with a large enough effect; inconclusive = small, poorly fitted or top-dose-only effect, or another doubt; inactive = no such curve, though single readings can be large; an effect the other way counts as inactive or inconclusive. % is set by controls: 0 for no effect and ±100 for the full control effect; potency is the fitted concentration of half-maximal effect.

SMILES | NPR1 antag | NIH3T3 tox | HEK cytotox | Luciferase inh
O=C(NCc1ccc(Cl)cc1)c1ccc2nnc(-c3cccnc3)n2c1 | / | -14.5% | ? | /
COc1cccc(Nc2cnc3ccc(-c4ccc(F)cc4)nn23)c1 | -14.8%[70.6 µM] | ? | 100µM* | i
CCn1cc(S(=O)(=O)N2CCCCC2c2nc(CCOc3ccc(F)cc3)no2)cn1 (stereo not drawn) | -18.6% | ? | 44.7µM* | i
O=c1c2nc(-c3ccoc3)ccc2ncn1-c1ccc(F)cc1F | -13.4%[70.6 µM] | ? | ? | i
COc1ccccc1-n1cnc2cccnc21 | 0.0%[70.6 µM] | ? | ? | i
CC(C)CNC(=O)c1coc(COc2ccc3c(c2)C(c2ccccc2)N(C(=O)C(C)C)CC3)n1 (stereo not drawn) | -15.8% | 39.8µM* | ? | i
Cc1noc(C)c1-c1cc2c(cc(C)n2C)c(NC2CCN(C)CC2)n1 | -2.1%[70.6 µM] | ? | ? | i
O=C(CC1CCCCC1)N1CCC2(CC1)CC(O)CCO2 (stereo not drawn) | / | -7.3% | -4.4% | /
COCc1ccc2c(c1)c(OC(C)(C)C(=O)NCc1ccncc1)nn2Cc1ccccc1 | 3.5% | 28.2µM* | -27.8% | i
N#Cc1ccc(CN2CCC3(C2)NC(=O)c2ccccc2O3)cc1 (stereo not drawn) | -2.8%[70.6 µM] | 1.9%[138 µM] | i | i
COc1ccccc1CC(=O)N1CCC2(CC1)N=C(c1ccc(Cl)cc1)NO2 | ? | ? | 44.7µM* | i
COc1ccc(-c2cc(N3CCC(NC(=O)c4cccc(OC(F)(F)F)c4)C3)n[nH]2)cc1 (stereo not drawn) | -9.6% | ? | 39.8µM* | i
Cc1ccc([S+](=O)([O-])N2CCCC(C(=O)N3CCC4(CC3)CC(=O)Nc3ccccc3O4)C2)cc1 (stereo not drawn) | / | ? | 35.5µM* | /
O=C(O)C1(c2ccccc2)CCN(S(=O)(=O)c2ccccc2)CC1 | / | 79.4µM* | i | /
O=C(Cc1c[nH]c2ncc(-c3ccccc3)cc12)Nc1cccnc1 | -24.0%[70.6 µM] | 28.2µM* | 70.8µM* | i
CC(C)(C)c1ccc(-c2cc(C[C@H]3CNCC[C@H]3CC(=O)N3CCC(Cc4ccccc4)CC3)no2)cc1 | 4.1% | -5.1% | -9.0% | i
Cc1ccc(NC2=N[C@H]3[C@@H](O)[C@H](O)C[C@H](C(=O)N4CCC(C(N)=O)CC4)[C@H]3S2)cc1 | -1.4%[70.6 µM] | 1.1%[174 µM] | -4.2%[172 µM] | 50.1µM*
C=CCO[C@@H]1C[C@H]2C(=O)Nc3ccc(-c4ccc(F)cc4F)cc3C(=O)N2C1 | -6.0%[70.6 µM] | 50.1µM* | ? | i
Cn1ncc2c(C(=O)Nc3cccc(Cl)c3)cc(-c3ccccc3C(F)(F)F)nc21 | / | -9.5% | ? | /
O=C(c1ccc(-c2ccn[nH]2)cc1)N1CCCC(CCc2c(F)cccc2F)C1 (stereo not drawn) | 0.9% | ? | ? | i
COc1nc2nc(CCc3ccccc3)n(C)c2cc1Nc1ccncn1 | -4.4%[70.6 µM] | ? | -2.7%[172 µM] | 50.1µM*
Cc1cccc(C(=O)N2CCC(Cc3ncc(C)n3CC3CC3)CC2)c1 | / | ? | -15.9% | /
COc1cccc(CNC(=O)C2Cn3cccc3C(=O)N2Cc2ccccc2)c1 (stereo not drawn) | -12.5% | -24.1% | ? | i
COc1ccccc1Nc1ccnc(N2CCCC(C(=O)NCc3ccc(F)c(F)c3)C2)n1 (stereo not drawn) | / | 12.6µM* | ? | /
COc1ccc(-c2cc(N3CCCN(C(=O)Cc4ccc(C)cc4)CC3)n[nH]2)cc1 | ? | ? | ? | i
SMILES | NPR1 antag | NIH3T3 tox | HEK cytotox | Luciferase inh
O=C1NC(=NC2CCCC2)C2(CCN(CC3CC3)C2)N1c1cccnc1 (stereo not drawn) | / | ? | 0.9% | /
O=C(c1cccc2[nH]ccc12)N1CCC(n2cc(-c3nc(-c4ccccc4)no3)nn2)CC1 | ? | ? | 28.2µM* | i
CN1CCN(c2cc(-c3ccc(F)cc3C(F)(F)F)nc(N)n2)CC1 | -3.3% | i | i | i
COC1CN(C2CCN(C(=O)c3cccs3)CC2)C12CCOCC2 (stereo not drawn) | / | -23.3% | -2.9% | /
CC(NC(=O)c1csc2nc(-c3cccc(C(F)(F)F)c3)cn12)c1ccncn1 (stereo not drawn) | 0.2% | ? | ? | 39.8µM*
COc1ccc(C(=O)N[C@@H]2CN(c3ncccn3)C[C@H]2CN(C)C)cn1 | 5.4% | i | i | i
O=C(Nc1ccccc1)NC1CCN(Cc2cccc(-c3cccs3)c2)CC1 | / | 14.1µM* | 20µM*! | /
CC(C)(C)C1CCC2(CC1)NC(=O)N(CC(=O)Nc1ccc(F)cc1F)C2=O (stereo not drawn) | -7.5% | -41.8% | ? | i
Cc1ncc2n1C(=O)N(C1CCN(Cc3ccc(C(F)(F)F)cc3)CC1)C2 | ? | ? | 35.5µM*! | i
CCOc1ccccc1C1NC(=O)N(CC(=O)Nc2ccccc2C(C)C)C2=C1C(=O)OC2 (stereo not drawn) | -15.7% | -15.6% | ? | i
CNC(=O)[C@@H]1CCCN1c1nccc(Nc2ccccc2OC)n1 | / | -7.2%[138 µM] | -14.3%[172 µM] | /
CC(C)c1nc(-c2ccc(OC3CCN(C(=O)C4(c5ccccc5)CC4)C3)cc2)no1 (stereo not drawn) | ? | ? | 44.7µM* | i
COc1cccc(CC(=O)N2CCC3(CC2)OC(=O)N(Cc2csc(C)n2)C3(C)c2ccccc2)c1 (stereo not drawn) | -9.9% | 7.08µM* | -40.1% | i
O=C(NC1CCCCC1)[C@@H]1C[C@@H](O)CN1C1CCN(C(=O)c2ccc3c(c2)OCO3)CC1 | -2.5% | -1.6% | i | i
Cc1ccc(-n2nc(C)c([C@@H]3C=C[C@@H](NCc4ccc(N(C)C)cc4)C3)c2C)cc1Cl | ? | 7.94µM* | 8.91µM* | 25.1µM*
O=C(Cc1ccccc1)N1CCn2c(nnc2[C@@H]2C[C@@H](O)CN2Cc2ccccc2)C1 | -0.5% | -21.9% | ? | i
CC1CCN(CC2CCCN(C(=O)Cc3cccs3)CC2)CC1 (stereo not drawn) | / | -21.2% | -26.0% | /
O=C1c2cnc(-c3cc4ccccc4o3)nc2OCCN1c1ccccc1 | 0.282µM* | -93.1%[138 µM] | -87.3%[172 µM] | 0.01µM*
COc1cccc(N2C(=O)NC(=NC3CCCCC3)C23CCCN(Cc2cccnc2)C3)c1 (stereo not drawn) | / | ? | -16.9% | /
O=C(Cc1c[nH]c2ncc(-c3cccc(OC(F)(F)F)c3)cc12)NCc1cccnc1 | ? | 44.7µM* | 70.8µM* | ?
O=C1Nc2ccc(-c3ccc4c(c3)OCO4)cc2C(=O)N2C[C@@H](NS(=O)(=O)c3ccc(F)cc3)C[C@@H]12 | 3.8% | ? | ? | i
O=C([C@@H]1C[C@@H](O)[C@H](O)[C@@H]2NC(=S)N(c3ccc(F)cc3)[C@@H]21)N1CCCCC1 | 2.1%[70.6 µM] | -1.2%[138 µM] | -2.3%[172 µM] | ?
C[C@@H](NC(=O)C1CCOCC1)c1onc(-c2ccc(F)cc2)c1C(=O)O | 2.6%[70.6 µM] | -0.5%[138 µM] | i | i
COCc1ccc2c(c1)c(OC(C)(C)C(=O)NC1CCC(O)CC1)nn2CCC(C)C (stereo not drawn) | -4.5%[70.6 µM] | 12.6µM* | ? | i
O=C(NCc1cccnc1)c1cn2cc(-c3ccccc3)sc2n1 | / | ? | 50.1µM* | /
CCOCCNC(=O)CNC(=O)c1cccc(-c2cc(F)ccc2OC)c1 | / | -12.3% | -19.9% | /
O=C(c1cccc2[nH]ccc12)N1CCC(c2noc(C3CC3)n2)C1 (stereo not drawn) | 3.7% | i | ? | i
CC1(C)[C@H]2CC[C@@H](CNC(=O)c3ccc(Cl)cc3)[C@@H]1C2 | -8.4%[70.6 µM] | 39.8µM* | ? | i
Cc1cccc2c1nc1n2[C@@H](CNCc2ccc(C#N)cc2)COC1 | ? | ? | ? | i
